# Measured values as given in PubChem BioAssay (NCI).
# The panel holds about 83,000 compounds, 20% with a hit somewhere; the sample as a whole holds those more often.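 Step 1: grow cells in 96-well plates. Step 2: add test compound at a single concentration. Step 3: incubate 48 h. Step 4: record percent growth.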 A number with no mark means an inactive call. The source made the active and inactive calls.
# System: ACHN renal
# Assay: NCI-60 one-dose screen, 48 h (100 = growth as untreated, 0 = no growth, -100 = all killed)
# Conditions: 10 µM unless noted
# Protocol: Growth inhibition of the ACHN human tumor cell line is measured as a screen for anti-cancer activity. Cells are grown in 96 well plates and exposed to the test compound for 48 hours. Compounds are tested at a single concentration, which is 10^-5 M for most compounds. The reported endpoint is percent growth (GI% or GIPRCNT), where numbers from 0 - 100% represent growth inhibition, and numbers from -100% - 0 represent cell death. For example, a value of 40 represents 60% growth inhibition. A value of 0 means no net growth occurred over the course of the experiment. A value of -40 indicates 40% of cells at the beginning of the experiment died by the end of the experiment. A value of -100 means all cells are dead at the end of the experiment.
# NCI-60 Human Tumor Cell Lines Screen was performed using the standard one-dose NCI protocol, which is described in more detail at https://dtp.cancer.gov/discovery_development/nci-60/default.htm.
# Compounds with GIPRCNT values below 10 were considered active. Activity score was based on GIPRCNT using the following formula: […]
# Score is 0 for GIPRCNT values of 100 or above, 50 for GIPRCNT values of 0, and 100 for GIPRCNT values of -100.
row,Structure (SMILES),growth
1,CC(C)(C)c1ccc(S(=O)(=O)O)s1,96.3%
2,c1ccc2cc(C[n+]3ccn(CCCCCCCn4cc[n+](Cc5ccc6ccccc6c5)c4)c3)ccc2c1,60.2%
3,O=C1C2C3C=CC(O3)C2C(=O)N1Nc1ccccc1 (stereo not given),103%
4,O=[N+]([O-])c1ccc(Oc2cccc(C(F)(F)F)c2)c([N+](=O)[O-])c1,42%
5,COc1ccc(OC)c(/C=C/c2nc(=S)n(-c3ccc(Cl)cc3)[nH]2)c1,71.2%
6,CC1=NN(c2ccccc2Cl)C(=O)/C1=C\c1cn(S(=O)(=O)c2ccc(C)cc2)c2ccccc12,97.5%
7,Nc1nonc1-c1nc2ccccc2n1CC(=O)Nc1ccc2c(c1)COC2=O,92.2%
8,Oc1[nH]c2ccccc2c1/C=c1/ccc2c(c1)N=C(c1cc(F)cc(F)c1)N=2,50.9%
9,COC(=O)[C@]1(C(C)C)N[C@H](c2cn(-c3ccccc3)nc2-c2ccccc2)[C@@H]2C(=O)N(c3ccc(Cl)cc3)C(=O)[C@@H]21,93.9%
10,O=C(Nc1nc(-c2ccc(Cl)cc2)cs1)c1cc(O)c(O)c(O)c1,15.9%
11,CCCc1cc(=O)n2c(C(=O)Nc3ccccc3OC)c(C(=O)Nc3ccc(F)cc3)sc2n1,20.3% [30 µM]
12,CCCCCCC(C)(O)c1ccccc1 (stereo not given),103%
13,C=Cc1nn2c(CCC(=O)c3nc4ccccc4[nH]3)nnc2s1,96.2%
14,Cc1nn(-c2ccc(Cl)cc2)c2nc3c(nc12)C(=O)C(=O)c1ccccc1-3,81.2%
15,CO[C@H]1CC(O[C@@H]2/C(C)=C/C[C@@H]3C[C@@H](C[C@]4(CC[C@H](C)[C@@H](C5CCCCC5)O4)O3)OC(=O)[C@@H]3C=C(C)/C(=N/O)[C@H]4OC/C(=C\C=C\[C@@H]2C)[C@]43O)O[C@@H](C)C1O (stereo not given in full),-94.4% (active)
16,Clc1ncn[nH]1,98.3%
17,O=C(Nc1ccc(Cl)cc1)Nc1ccc(Oc2nncc3ccccc23)cc1,-15.1% (active)
18,Cc1nn(-c2ccccc2)c2c1oc(=O)c1cc(Cl)ccc12,101%
19,Cc1c(C(N)=O)sc2nc(SCC(=O)Nc3ccc(Cl)cc3)n(-c3ccccc3)c(=O)c12,106%
20,CN1COc2ccc3ccccc3c2C1,89%

row,Structure (SMILES),growth
1,N#CCCN(CCO)c1ccccc1,106%
2,CN(C)c1ccc(/C=C\c2ccnc3ccccc23)cc1,70.6%
3,Oc1ccccc1C=Nc1ccccc1N=Cc1ccccc1O.[Cu+2],57.3%
4,CC[N+](CC)(CCOCCOCC[N+](CC)(CC)Cc1ccc([N+](=O)[O-])cc1)Cc1ccc([N+](=O)[O-])cc1,102%
5,O=C1N(C2CCCCC2)C(=O)N1C1CCCCC1,11.4%
6,O=C(Nc1ccc(OCc2nnc(-c3ccccc3)o2)c(F)c1)Nc1ccc(Cl)c(C(F)(F)F)c1,9.47% (active)
7,Cc1c(N(C)CS(=O)(=O)O)c(=O)n(-c2ccccc2)n1C,101%
8,C=C1CC[C@@H]2[C@](C)(COC(C)=O)[C@H](OC(C)=O)CC[C@@]2(C)[C@@H]1CC(Nc1ccc(S(=O)(=O)Nc2cc(C)on2)cc1)C1=CCOC1=O (stereo not given in full),19.5%
9,O=C(NN(C(=O)c1ccccc1)c1cccs1)c1ccccc1,104%
10,Cn1cc(-c2nc(-c3c[nH]c4ncc(F)cc34)cs2)c2cccnc21,93.7%
11,Cc1cc([N+](=O)[O-])c(C)cc1C(=O)O,99.8%
12,Cc1nc2cc(NC(=O)CN3CCN(CCN4C(=O)c5cccc6cccc(c56)C4=O)CC3)ccc2s1,33.9%
13,Cc1ccc(C(=O)Nc2ccc(Cl)cc2C(=O)NCc2ccccc2)cc1,86.4%
14,O=C1NCN(CCO)CN1,104%
15,O=C(/C=C/c1cccnc1)NCCCCC1CCCN(C(=O)c2ccccc2)C1 (stereo not given),73.7%
16,CCCCCCCCCCCCCCCCCc1nccn1CCO,63.7%
17,CCC(C)(C)C(=O)O[C@H]1C[C@@H](C)C=C2C=C[C@H](C)[C@H](CC[C@@H]3C[C@@H](O)CC(=O)O3)[C@H]21,14.7%
18,Nc1nc(SCC2(CCl)COC2)c2[nH]cnc2n1,95.7%
19,C[C@]12CC[C@@H]3c4ccc(O)c([N+](=O)[O-])c4CC[C@H]3[C@@H]1CC[C@@H]2NS(=O)(=O)c1ccc(C(F)(F)F)cc1,3% (active)
20,CN1CCCC1c1cccnc1 (stereo not given),99%
